# Laboratory results as given in PubChem BioAssay (NCATS).
# Inconclusive results are not listed. A call without a number means that no potency is given here. Values without a mark were called inactive. The source made the active and inactive calls. The call rests on the fitted dose curve; in most records, active means well fitted curve in the direction sought with a large enough effect; inconclusive means small, poorly fitted or top-dose-only effect, or another doubt; inactive means no such curve, though single readings can be large; an effect the other way counts as inactive or inconclusive.
# Key:
# NIH3T3 = experiment: qHTS assay to identify novel small-molecules to repurpose for Merkel cell carcinoma treatment (AID 1296009); conditions: MCC and control cell lines, CellTiter-Glo viability, 72 h; series mostly up to 44.8 µM; further: nearly all actives have a fitted effect of over 60% in size
# Outline: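 Dose-response viability screen; 72 hr exposure at 37 degree celsius; CellTiter-Glo added, 10 min room temperature, luminescence read; RLUs scaled between no-cell and DMSO wells.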
# C33A = experiment: Primary qHTS to identify gynecologic anti-cancer compounds using libraries of approved drugs and bioactive compounds (AID 1345084); conditions: Gynecologic cancer cell panel viability, ATPlite luminescence, 48 h; series mostly up to 57.5 µM; further: nearly all actives have a fitted effect of over 55% in size
# Outline: (§1)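 Cells, 1,000 per well, plated 16 h, then exposed 48 h at 37 C to compounds. Viability by ATPlite luminescence after 15 min at room temperature.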
# CASKI = experiment: as above; conditions: Gynecologic cancer cell panel viability, ATPlite luminescence, 48 h; series mostly up to 57.5 µM
# Outline: as §1
# Es-2 = experiment: as above; conditions: Gynecologic cancer cell panel viability, ATPlite luminescence, 48 h; series mostly up to 57.5 µM
# Outline: as §1
# HeLa = experiment: as above; conditions: Gynecologic cancer cell panel viability, ATPlite luminescence, 48 h; series mostly up to 57.5 µM
# Outline: as §1
# Hek293T = experiment: as above; conditions: Gynecologic cancer cell panel viability, ATPlite luminescence, 48 h, control line for the selectivity index; series mostly up to 57.5 µM
# Outline: as §1
# JEG-3 = experiment: as above; conditions: Gynecologic cancer cell panel viability, ATPlite luminescence, 48 h; series mostly up to 57.5 µM
# Outline: as §1
# OV90 = experiment: as above; conditions: Gynecologic cancer cell panel viability, ATPlite luminescence, 48 h; series mostly up to 57.5 µM
# Outline: as §1
# CAOV3 = experiment: as above; conditions: Gynecologic cancer cell panel viability, ATPlite luminescence, 48 h; series mostly up to 57.5 µM
# Outline: as §1
# Potency means the concentration at half of the fitted maximal effect.
smiles,measurement,setting,value
CCN(Cc1ccccc1)C(=O)Cn1c(=O)n(C)c2cnc(-c3ccccc3)nc21,Potency,NIH3T3,inactive
same,Potency,C33A,inactive
same,Potency,CASKI,inactive
same,Potency,Es-2,inactive
same,Potency,HeLa,inactive
same,Potency,Hek293T,inactive
same,Potency,JEG-3,inactive
same,Potency,OV90,inactive
COc1ccccc1N1CCN(CC(C(=O)NC(C)(C)C)c2ccccc2)CC1 (centres undefined),Potency,NIH3T3,inactive
same,Potency,CAOV3,inactive
same,Potency,CASKI,inactive
same,Potency,Es-2,inactive
same,Potency,HeLa,inactive
same,Potency,Hek293T,inactive
same,Potency,JEG-3,inactive
same,Potency,OV90,inactive
COC(=O)c1cc2c(C(F)(F)F)cc(-c3ccccc3)cc2n1O,Potency,NIH3T3,inactive
same,Potency,C33A,inactive
same,Potency,CASKI,inactive
same,Potency,Es-2,inactive
same,Potency,HeLa,inactive
same,Potency,Hek293T,inactive
same,Potency,JEG-3,inactive
same,Potency,OV90,inactive
COc1cc(/C=C2\CC[C@H]3COC[C@@H](c4cc(F)c(F)c(F)c4)N3C2=O)ccc1-n1cnc(C)c1,Potency,NIH3T3,inactive
same,Potency,C33A,inactive
same,Potency,CASKI,inactive
same,Potency,Es-2,inactive
same,Potency,HeLa,inactive
same,Potency,Hek293T,inactive
same,Potency,JEG-3,inactive
same,Potency,OV90,inactive
Cc1nnc(-c2ccc(-c3ccc(C(=O)Nc4ccc(O)c(N5CCN(C)CC5)c4)cc3)c(C)c2)o1,Potency,NIH3T3,inactive
same,Potency,C33A,inactive
same,Potency,CASKI,inactive
same,Potency,Es-2,inactive
same,Potency,HeLa,inactive
same,Potency,Hek293T,inactive
same,Potency,JEG-3,inactive
same,Potency,OV90,inactive
CC(C)C[C@@H]1NC(=O)[C@@H](Cc2ccccc2)NC(=O)C(CCCCCC(=O)C2CO2)NC(=O)[C@@H]2CCCCN2C1=O (some centres undefined),Potency,C33A,inactive
same,Potency,CAOV3,inactive
same,Potency,CASKI,0.708 µM (active)
same,Potency,Es-2,2.24 µM (active)
same,Potency,HeLa,inactive
same,Potency,Hek293T,inactive
CCN(CC)CCCCCCNc1cc(OC)cc2c(C)ccnc12,Potency,C33A,inactive
same,Potency,CAOV3,inactive
same,Potency,CASKI,inactive
same,Potency,Es-2,inactive
same,Potency,HeLa,inactive
same,Potency,Hek293T,inactive
CC(=O)OC(C)(C)/C=C/C(=O)C(C)(O)C1C(O)CC2(C)C3CC=C(C(C)(C)C(=O)O)C(CC(=O)O)C3(C)C(=O)CC12C (centres undefined),Potency,NIH3T3,inactive
same,Potency,C33A,inactive
same,Potency,CASKI,inactive
same,Potency,Es-2,inactive
same,Potency,HeLa,inactive
same,Potency,Hek293T,inactive
same,Potency,JEG-3,inactive
same,Potency,OV90,inactive
CC(=O)NC(C(=O)O[C@H]1CCC(C)(C)[C@@H]2CC=C3C(=O)OCC3(O)[C@@]12C)C(C)C (some centres undefined),Potency,NIH3T3,inactive
same,Potency,CAOV3,inactive
same,Potency,CASKI,inactive
same,Potency,Es-2,inactive
same,Potency,HeLa,inactive
same,Potency,Hek293T,inactive
same,Potency,JEG-3,inactive
Cc1cccc(-c2[nH]ncc2-c2ccnc3ccccc23)n1,Potency,C33A,inactive
same,Potency,CAOV3,inactive
same,Potency,CASKI,inactive
same,Potency,Es-2,inactive
same,Potency,HeLa,inactive
same,Potency,Hek293T,inactive
same,Potency,JEG-3,inactive
CC(=O)C1=CCC2C3CC=C4CC(O)CC(O)C4(C)C3C(O)CC12C (centres undefined),Potency,NIH3T3,inactive
same,Potency,CAOV3,inactive
same,Potency,HeLa,inactive
same,Potency,Hek293T,inactive
same,Potency,JEG-3,inactive
same,Potency,OV90,inactive
C[C@@H]1O[C@@H](O[C@H]2[C@@H](OC(=O)[C@]34CCC(C)(C)CC3C3=CCC5[C@@]6(C)C[C@H](O)[C@H](O[C@@H]7O[C@H](CO)[C@@H](O)[C@H](O)[C@H]7O[C@@H]7OC[C@@H](O)[C@H](O)[C@H]7O)[C@@](C)(C(=O)O)C6CC[C@@]5(C)[C@]3(C)CC4)OC[C@H](O)[C@@H]2O)[C@H](O)[C@H](O)[C@H]1O[C@@H]1OC[C@@H](O)[C@H](O)[C@H]1O (some centres undefined),"activity change, negative = cytotoxicity",C33A,-27.4% [at 6.55 µM]
same,"activity change, negative = cytotoxicity",CAOV3,2.23% [at 6.55 µM]
same,"activity change, negative = cytotoxicity",CASKI,-11.2% [at 6.55 µM]
same,"activity change, negative = cytotoxicity",Es-2,4.6% [at 6.55 µM]
same,"activity change, negative = cytotoxicity",HeLa,-12.9% [at 6.55 µM]
same,"activity change, negative = cytotoxicity",Hek293T,-3.38% [at 6.55 µM]
CCCc1cc(C)n(C)c(=O)c1CN(C)C(=O)c1cc(-c2ccc(N3CCN(C(C)C)CC3)nc2)cc2c1cnn2C(C)C,Potency,NIH3T3,inactive
same,Potency,CASKI,inactive
same,Potency,Es-2,inactive
same,Potency,Hek293T,inactive
same,Potency,JEG-3,inactive
same,Potency,OV90,inactive
C/C=C(/C)C(=O)O[C@H]1C=C(CO)C(=O)[C@H](OC(=O)/C(C)=C/CO)[C@H]1C(C)C,Potency,C33A,10 µM (active)
same,Potency,CAOV3,11.2 µM (active)
Cc1ccc(NC(=O)c2ccc(CN3CCNCC3)cc2)cc1Nc1nccc(-c2cccnc2)n1,Potency,NIH3T3,inactive
same,Potency,CAOV3,22.4 µM (active)
same,Potency,CASKI,17.8 µM (active)
same,Potency,Es-2,15.8 µM (active)
same,Potency,Hek293T,11.2 µM (active)
same,Potency,JEG-3,17.8 µM (active)
same,Potency,OV90,14.1 µM (active)
CCCN(CCc1ccsc1)C1CCc2c(O)cccc2C1 (centres undefined),Potency,NIH3T3,inactive
same,Potency,C33A,inactive
same,Potency,CASKI,inactive
same,Potency,Es-2,inactive
same,Potency,HeLa,inactive
same,Potency,Hek293T,inactive
same,Potency,JEG-3,inactive
same,Potency,OV90,inactive
CC[C@@H](C)Nc1cc(C(=O)NC2CC3CC[C@@H](C2)N3c2ccc(C(=O)C3CC3)cn2)c(C)cc1C(N)=O (some centres undefined),Potency,NIH3T3,0.184 µM (active)
same,Potency,CAOV3,0.794 µM (active)
same,Potency,Hek293T,0.316 µM (active)
same,Potency,OV90,0.316 µM (active)
CC1=C(c2ccc(NC(=O)c3c(F)cccc3F)cc2)CN(c2nccs2)CC1,Potency,C33A,inactive
same,Potency,CAOV3,inactive
same,Potency,CASKI,inactive
same,Potency,Es-2,inactive
same,Potency,HeLa,inactive
same,Potency,Hek293T,inactive
C[C@H]1CC[C@@]2(OC1)O[C@H]1CC3C4CC[C@H]5C[C@@H](O)CC[C@]5(C)C4=CC(=O)[C@]3(C)[C@H]1[C@@H]2C (some centres undefined),Potency,NIH3T3,inactive
same,Potency,C33A,inactive
same,Potency,CASKI,inactive
same,Potency,Es-2,inactive
same,Potency,HeLa,inactive
same,Potency,Hek293T,inactive
same,Potency,JEG-3,inactive
same,Potency,OV90,inactive
CC(=O)O[C@H]1CC2C(COC(=O)CC(C)C)=CO[C@@H](OC(=O)CC(C)C)C2[C@]12CO2 (some centres undefined),Potency,NIH3T3,inactive
same,Potency,C33A,inactive
same,Potency,Es-2,inactive
same,Potency,HeLa,inactive
same,Potency,Hek293T,inactive
same,Potency,JEG-3,inactive
same,Potency,OV90,inactive
COc1ccc(-c2ccccc2)cc1NS(=O)(=O)c1cc(Cl)cc(Cl)c1O,Potency,C33A,inactive
same,Potency,CAOV3,inactive
CO[C@H]1[C@@H](O)[C@H](O[C@H]2CC[C@@]3(C)C(CCC4C3CC[C@]35COC6(COC(=O)C6)C3CCC45O)C2)O[C@@H](C)[C@@H]1OC1OC(CO)C(OC2OC(CO)C(O)C(O)C2O)C(O)C1O (some centres undefined),outcome,NIH3T3,inactive [at 9.27 µM]
same,"activity change, negative = cytotoxicity",CAOV3,-7.69% [at 11.6 µM]
same,"activity change, negative = cytotoxicity",CASKI,-2.83% [at 11.6 µM]
same,"activity change, negative = cytotoxicity",Hek293T,-29.3% [at 11.6 µM]
same,"activity change, negative = cytotoxicity",JEG-3,18.5% [at 11.6 µM]
same,"activity change, negative = cytotoxicity",OV90,16.3% [at 11.6 µM]
CC[C@@H]1C[C@]1(NC(=O)[C@@H]1C[C@@H]2CN1C(=O)[C@H](C(C)(C)C)NC(=O)OCC(C)(C)CCCCc1cccc3c1CN(C3)C(=O)O2)C(=O)NS(=O)(=O)C1CC1,Potency,NIH3T3,inactive
same,Potency,C33A,inactive
same,Potency,CASKI,inactive
same,Potency,Es-2,inactive
same,Potency,HeLa,inactive
same,Potency,Hek293T,inactive
same,Potency,OV90,inactive
C/C=C/C=C/C(=O)O[C@@H]1C=C2COC(=O)[C@]2(O)[C@@]2(C)CCCC(C)(C)[C@H]12,Potency,NIH3T3,inactive
same,Potency,C33A,inactive
same,Potency,CASKI,inactive
same,Potency,Es-2,inactive
same,Potency,HeLa,inactive
same,Potency,Hek293T,inactive
same,Potency,JEG-3,inactive
same,Potency,OV90,inactive
CC(=O)c1ccc2c(c1)[C@H](NC(=O)c1ccc(F)c(Cl)c1)[C@H](O)C(C)(C)O2,Potency,NIH3T3,inactive
same,Potency,C33A,inactive
same,Potency,CASKI,inactive
same,Potency,Es-2,inactive
same,Potency,HeLa,inactive
same,Potency,Hek293T,inactive
same,Potency,JEG-3,inactive
same,Potency,OV90,inactive
C=C1CCCC2(C)CCC(C(C)(C)OC3OC(C)C(O)C(O)C3OC(=O)/C(C)=C\C)CC12 (centres undefined),Potency,NIH3T3,inactive
same,Potency,C33A,inactive
same,Potency,CASKI,inactive
same,Potency,Es-2,inactive
same,Potency,HeLa,inactive
same,Potency,Hek293T,inactive
same,Potency,JEG-3,inactive
same,Potency,OV90,inactive
C=CC(C)(C)c1[nH]c2ccccc2c1C[C@@H]1NC(=O)[C@H](C)NC1=O,Potency,NIH3T3,inactive
same,Potency,C33A,inactive
same,Potency,CASKI,inactive
same,Potency,Es-2,inactive
same,Potency,HeLa,inactive
same,Potency,Hek293T,inactive
same,Potency,JEG-3,inactive
same,Potency,OV90,inactive
COc1ccccc1-c1ccc(-c2cn(C(=O)N3CCCCC3Cc3ccccc3)nn2)cc1 (centres undefined),Potency,NIH3T3,inactive
same,Potency,C33A,inactive
same,Potency,CAOV3,inactive
same,Potency,CASKI,inactive
same,Potency,Es-2,inactive
same,Potency,JEG-3,inactive
Cc1nc(C(=O)N2CCC[C@H]2Cc2nnc(-c3ccccc3)o2)c(-c2ccccc2F)s1,Potency,C33A,inactive
same,Potency,CAOV3,inactive
same,Potency,CASKI,inactive
same,Potency,Es-2,inactive
same,Potency,HeLa,inactive
same,Potency,Hek293T,inactive
same,Potency,JEG-3,inactive
same,Potency,OV90,inactive
O=C(Nc1ccc(CN2CCOCC2)cc1)c1ccc(-c2cccc(Cl)c2)o1,Potency,C33A,inactive
same,Potency,CAOV3,inactive
same,Potency,CASKI,inactive
same,Potency,Es-2,inactive
same,Potency,HeLa,inactive
same,Potency,Hek293T,inactive
same,Potency,JEG-3,inactive
C=C1C(=O)OC2/C=C(\C)CC3C=C(CC/C=C(\C)CCC12)C(=O)O3 (centres undefined),Potency,C33A,inactive
same,Potency,CAOV3,inactive
same,Potency,CASKI,inactive
same,Potency,Es-2,inactive
same,Potency,HeLa,inactive
same,Potency,Hek293T,inactive
same,Potency,JEG-3,inactive
